Test results reported in PubChem BioAssay (NCI).
Compounds without any hit were thinned out: in the full panel of roughly 83,000, 20% have a hit.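 Each cell line was grown in a 96-well plate and treated with one concentration of compound for 48 hours. Values below 10 were considered active.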 A number with no mark means an inactive call. Calls of active or inactive are those of the source.

Assays:
Experiment in all cases: NCI-60 one-dose screen, 48 h (100 = growth as untreated, 0 = no growth, -100 = all killed)
Conditions in all cases: 10 µM unless noted
[1] = system: SK-MEL-2 melanoma
[2] = system: EKVX NSCLC
[3] = system: SN12C renal
[4] = system: UO-31 renal
[5] = system: TK-10 renal
[6] = system: ACHN renal
[7] = system: CAKI-1 renal
[8] = system: A498 renal
[9] = system: CCRF-CEM leukemia
[10] = system: MOLT-4 leukemia
[11] = system: SR leukemia
[12] = system: RPMI-8226 leukemia
[13] = system: OVCAR-5 ovarian
[14] = system: OVCAR-4 ovarian
[15] = system: SK-OV-3 ovarian
[16] = system: IGROV1 ovarian
[17] = system: OVCAR-3 ovarian
[18] = system: HS 578T breast
[19] = system: NCI/ADR-RES ovarian
[20] = system: OVCAR-8 ovarian

Row | Compound | growth [1] | growth [2] [%] | growth [3] | growth [4] | growth [5] | growth [6] | growth [7] | growth [8] | growth [9] | growth [10] | growth [11] | growth [12] | growth [13] [%] | growth [14] | growth [15] | growth [16] | growth [17] | growth [18] | growth [19] | growth [20]
1 | COc1cc(/C=C2\C(=O)N(Cc3ccc(Cl)cc3)c3ccccc32)cc(OC)c1OC | 90.2% | 88.8 | 24.9% | 26.6% | 20.5% | 40.6% | 24.6% | 26.2% | -3.04% (active) | 8.46% (active) | -5.2% (active) | -31.7% (active) | 65.9 | 47.7% | 79.3% | 9.22% (active) | -49.6% (active) | -14.3% (active) | 21.4% | –
2 | O=C(Nc1sc2c(c1C(=O)O)CCCC2)c1cccc(C(F)(F)F)c1 | 98.6% | 93.7 | 95.6% | 85.8% | 105% | 87.9% | 91.1% | 95.2% | 85.3% | 96.9% | 115% | – | 98.5 | 86.2% | 83.8% | 96.3% | 94.3% | 98.2% | – | 94.6%
3 | O=C(OCc1nc2nc(Cl)nc(N3CCOCC3)c2[nH]1)n1ccnc1 | -67.1% (active) | 62.1 | 8.48% (active) | -81% (active) | -77.4% (active) | -100% (active) | -68.8% (active) | -4.23% (active) | -12% (active) | 9.71% (active) | -14.2% (active) | -35.7% (active) | – | -38.3% (active) | 46.2% | 2.36% (active) | -84.9% (active) | 5.43% (active) | 6.27% (active) | -44.9% (active)
4 | COc1ccc(C(=O)c2cc3c(N)c(C(=O)Nc4ccc(Cl)cc4)sc3nc2C)cc1 | 68.5% | 86.1 | 89.9% | 79% | 82% | 74.7% | 66.3% | 59.9% | 73.9% | 82.6% | – | 74.6% | 86.7 | 21.5% | 73.5% | 90.6% | 73.3% | 60.3% | 75.3% | 50.2%
5 | C#CCn1cc(C=C2C(=O)NC(=S)NC2=O)c2cc(Cl)ccc21 | 89.1% | 67.2 | -34.9% (active) | -73.4% (active) | 16.1% | -25.2% (active) | 9.84% (active) | -1.83% (active) | 0.645% (active) | 5.59% (active) | 4.92% (active) | -14.9% (active) | – | 56.1% | 81.7% | -40.6% (active) | -36.4% (active) | -0.874% (active) | 19.5% | 12.1%
6 | Clc1cc(Cl)cc(N2N=C(c3cccc(Nc4ccncc4)c3)CC2c2ccccc2)c1 (centres undefined) | 97.1% | 87.6 | 71.4% | 62% | 89.9% | 14.9% | 27% | 103% | 28.3% | 2.51% (active) | – | 28.5% | 80.4 | 55.7% | 84.7% | 39.5% | 67.4% | 80.2% | 72.1% | 2.42% (active)
7 | Cc1cccc(C)c1-c1cc(Cc2ccc(Cl)cc2)c(=O)[nH]n1 | 114% | 92.8 | 89.5% | 52.5% | 114% | 112% | 146% | 104% | – | 74.3% | 4.66% (active) | 52.2% | 96.5 | 97.6% | 103% | 77.6% | 103% | 94% | 96.1% | 97.1%
8 | Clc1cc(Cl)cc(N2N=C(c3cccc(Nc4ccncc4)c3)CC2c2ccc(Br)cc2)c1 (centres undefined) | 99.2% | 67.8 | 58.3% | 52.1% | 71.4% | 46.3% | 48.2% | 88.8% | – | 3.97% (active) | 3.33% (active) | 21.3% | 77.2 | 2.37% (active) | 83.3% | 12.3% | 57.6% | 46.7% | 51.2% | -13.7% (active)
9 | CN1C(=O)N(C)C2NC(N/N=C/c3ccccc3)=NC21 (centres undefined) | 108% | 98.7 | 98.5% | 92.7% | 100% | 102% | 88.8% | 95.4% | – | 103% | 117% | 138% | 98.3 | 103% | 115% | 102% | 106% | 94.7% | 104% | 102%
10 | COc1cc(NCCN(CC(C)C)C2CCCC2)c2ncccc2c1 | 89.2% | 95.2 | 93.1% | 83.7% | 109% | 82.2% | 97.1% | 75% | – | 90.9% | 82.6% | 99.2% | – | 36.6% | 97.7% | 86.8% | 83.1% | 84.2% | 86.6% | 84.9%
11 | CCN(CC)CCCC(C)Nc1cc(-c2cccc(OC(F)(F)F)c2)nc2ccc(N3CCCC3)cc12 (centres undefined) | -71.2% (active) | 49.9 | 38.1% | 23.7% | 12.2% | -19.5% (active) | -53% (active) | 29.4% | – | 2.34% (active) | -31.6% (active) | -37% (active) | – | 34.8% | 82% | 29.9% | 0.648% (active) | -22.3% (active) | 13.4% | -5.79% (active)
12 | O=C(/C=C\c1ccc(OCCCCCC[P+](c2ccccc2)(c2ccccc2)c2ccccc2)cc1)c1ccc2c(c1)OCCO2 | -42.9% (active) | 23.9 | 2.08% (active) | 4.82% (active) | -9.1% (active) | 5.03% (active) | 2.91% (active) | -30% (active) | – | -20.6% (active) | -18.9% (active) | -41.7% (active) | 13.9 | -3.06% (active) | -23.8% (active) | 5.29% (active) | -27% (active) | 7.53% (active) | 78.1% | 1.04% (active)
13 | COc1cc(-c2cc(=O)oc3cc(O)ccc23)cc(OC)c1OC | 101% | 89.8 | 79% | 72.2% | 110% | 89.3% | 74% | 101% | – | 92.9% | 97.6% | 41.8% | 103 | 73% | 135% | 94% | 88.4% | 88.5% | 88.3% | 84.9%
14 | N#Cc1ccc(-c2ccc3c(c2)NC(=O)/C3=C\c2ccc[nH]2)cc1 | 89.3% | 26.5 | 95.8% | 72% | 54.4% | 101% | 82.4% | – | 103% | 109% | 22.2% | 101% | 43.2 | 43.3% | 62.6% | 66.2% | 88.8% | 103% | – | 101%
15 | O=C1Nc2c(ccc(Cl)c2Cl)/C1=C/c1ccc(O)cc1 | 108% | 62.1 | 97.4% | 61.8% | 101% | 87.6% | 59.7% | 115% | – | 77.3% | – | 78.6% | 90.6 | 72.9% | 86.4% | 42.6% | 92.9% | 89% | 96.6% | 92.3%
16 | CC(=O)c1c(C)[nH]c(-c2nc3ccc(N4CCN(C)CC4)cc3[nH]2)c1-c1ccccc1 | 48.6% | 35.5 | 37.7% | 5.51% (active) | 23.9% | 19.4% | 7.67% (active) | 31.8% | – | 50.7% | 28.4% | 3.67% (active) | 34.8 | 33.4% | 20.5% | 23.8% | 28.8% | 9.13% (active) | 36.3% | 45.6%
